Columns and labels:
[1] = target: Calcium/calmodulin-dependent protein kinase type II subunit alpha (Homo sapiens) (UniProt Q9UQM7); details: at 1 µM;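 also: reported value is a mean percent inhibition of CAMK2A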
[2] = target: Calcium/calmodulin-dependent protein kinase type II subunit delta (Homo sapiens) (UniProt Q13557); details: at 0.1 µM
[3] = target: Calcium/calmodulin-dependent protein kinase type II subunit delta (Homo sapiens) (UniProt Q13557); details: at 1 µM
[4] = target: T1, Calcium/calmodulin-dependent protein kinase type IV (Homo sapiens) (UniProt Q16566); details: at 0.1 µM
T1 sequence (whole entry): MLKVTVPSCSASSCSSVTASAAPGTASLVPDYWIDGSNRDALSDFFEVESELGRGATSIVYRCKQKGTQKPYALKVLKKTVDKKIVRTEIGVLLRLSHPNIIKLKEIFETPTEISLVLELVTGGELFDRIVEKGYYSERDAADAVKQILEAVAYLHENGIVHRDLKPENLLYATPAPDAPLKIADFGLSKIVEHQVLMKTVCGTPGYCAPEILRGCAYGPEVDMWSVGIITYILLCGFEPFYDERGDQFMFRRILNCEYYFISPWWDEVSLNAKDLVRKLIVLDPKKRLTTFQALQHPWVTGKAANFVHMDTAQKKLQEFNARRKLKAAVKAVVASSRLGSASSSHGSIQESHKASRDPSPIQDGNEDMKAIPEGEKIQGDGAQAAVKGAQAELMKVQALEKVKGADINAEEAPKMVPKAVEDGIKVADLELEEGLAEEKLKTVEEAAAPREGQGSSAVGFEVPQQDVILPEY

[5] = target: T1, Calcium/calmodulin-dependent protein kinase type IV (Homo sapiens); details: at 1 µM
[6] = target: T2, Serine/threonine-protein kinase Chk1 (Homo sapiens) (UniProt O14757); details: at 0.1 µM
T2 sequence (whole entry): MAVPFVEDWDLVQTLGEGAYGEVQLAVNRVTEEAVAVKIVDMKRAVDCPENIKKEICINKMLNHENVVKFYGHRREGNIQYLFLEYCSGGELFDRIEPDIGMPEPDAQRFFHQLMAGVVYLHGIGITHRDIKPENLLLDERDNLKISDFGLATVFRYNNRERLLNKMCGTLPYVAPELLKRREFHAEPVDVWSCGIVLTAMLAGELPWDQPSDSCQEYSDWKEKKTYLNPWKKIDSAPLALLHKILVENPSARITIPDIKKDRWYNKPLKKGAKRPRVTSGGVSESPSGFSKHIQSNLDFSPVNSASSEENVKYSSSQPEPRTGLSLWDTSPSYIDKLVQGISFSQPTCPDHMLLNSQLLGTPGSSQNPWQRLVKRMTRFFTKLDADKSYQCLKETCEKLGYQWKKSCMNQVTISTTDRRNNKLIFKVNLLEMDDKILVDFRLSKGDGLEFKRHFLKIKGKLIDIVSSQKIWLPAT

[7] = target: T2, Serine/threonine-protein kinase Chk1 (Homo sapiens); details: at 1 µM
[8] = target: Serine/threonine-protein kinase Chk2 (Homo sapiens) (UniProt O96017); details: at 0.1 µM
[9] = target: Serine/threonine-protein kinase Chk2 (Homo sapiens) (UniProt O96017); details: at 1 µM
[10] = target: Death-associated protein kinase 1 (Homo sapiens) (UniProt P53355); details: at 0.1 µM
[11] = target: Death-associated protein kinase 1 (Homo sapiens) (UniProt P53355); details: at 1 µM
[12] = target: T3, Serine/threonine-protein kinase DCLK2 (Homo sapiens) (UniProt Q8N568); details: at 0.1 µM
T3 sequence (whole entry): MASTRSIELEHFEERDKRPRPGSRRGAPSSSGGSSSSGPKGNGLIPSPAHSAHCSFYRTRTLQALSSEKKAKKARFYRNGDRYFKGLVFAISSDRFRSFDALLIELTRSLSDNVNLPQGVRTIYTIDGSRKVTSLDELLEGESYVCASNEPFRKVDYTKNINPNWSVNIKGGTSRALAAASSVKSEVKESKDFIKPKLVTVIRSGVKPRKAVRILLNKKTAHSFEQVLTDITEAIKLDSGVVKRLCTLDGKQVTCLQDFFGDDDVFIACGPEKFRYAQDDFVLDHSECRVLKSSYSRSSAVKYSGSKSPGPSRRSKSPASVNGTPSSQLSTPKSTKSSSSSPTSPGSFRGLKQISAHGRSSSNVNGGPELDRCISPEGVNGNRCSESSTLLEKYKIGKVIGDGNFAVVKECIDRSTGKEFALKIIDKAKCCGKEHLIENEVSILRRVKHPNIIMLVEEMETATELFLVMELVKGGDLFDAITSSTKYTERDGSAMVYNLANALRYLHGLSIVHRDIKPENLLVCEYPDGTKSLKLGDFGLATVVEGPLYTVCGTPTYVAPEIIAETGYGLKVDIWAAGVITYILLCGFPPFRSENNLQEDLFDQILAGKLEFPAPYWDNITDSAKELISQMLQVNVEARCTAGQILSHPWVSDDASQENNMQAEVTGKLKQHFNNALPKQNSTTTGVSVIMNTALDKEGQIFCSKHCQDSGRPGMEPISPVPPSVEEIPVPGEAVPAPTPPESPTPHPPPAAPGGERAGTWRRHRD

[13] = target: T3, Serine/threonine-protein kinase DCLK2 (Homo sapiens); details: at 1 µM
[14] = target: MAP kinase-activated protein kinase 2 (Homo sapiens) (UniProt P49137); details: at 0.1 µM
[15] = target: MAP kinase-activated protein kinase 2 (Homo sapiens) (UniProt P49137); details: at 1 µM
[16] = target: MAP kinase-activated protein kinase 3 (Homo sapiens) (UniProt Q16644); details: at 0.1 µM
[17] = target: MAP kinase-activated protein kinase 3 (Homo sapiens) (UniProt Q16644); details: at 1 µM
[18] = target: Serine/threonine-protein kinase MARK1 (Homo sapiens) (UniProt Q9P0L2); details: at 0.1 µM
[19] = target: Serine/threonine-protein kinase MARK1 (Homo sapiens) (UniProt Q9P0L2); details: at 1 µM
[20] = target: MAP/microtubule affinity-regulating kinase 3 (Homo sapiens) (UniProt P27448); details: at 0.1 µM;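 also: mean percent inhibition of MARK3 kinase activity, measured within the GSK PKIS screening panel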
MAP/microtubule affinity-regulating kinase 3 (Homo sapiens), sequence (P27448 whole entry, looked up): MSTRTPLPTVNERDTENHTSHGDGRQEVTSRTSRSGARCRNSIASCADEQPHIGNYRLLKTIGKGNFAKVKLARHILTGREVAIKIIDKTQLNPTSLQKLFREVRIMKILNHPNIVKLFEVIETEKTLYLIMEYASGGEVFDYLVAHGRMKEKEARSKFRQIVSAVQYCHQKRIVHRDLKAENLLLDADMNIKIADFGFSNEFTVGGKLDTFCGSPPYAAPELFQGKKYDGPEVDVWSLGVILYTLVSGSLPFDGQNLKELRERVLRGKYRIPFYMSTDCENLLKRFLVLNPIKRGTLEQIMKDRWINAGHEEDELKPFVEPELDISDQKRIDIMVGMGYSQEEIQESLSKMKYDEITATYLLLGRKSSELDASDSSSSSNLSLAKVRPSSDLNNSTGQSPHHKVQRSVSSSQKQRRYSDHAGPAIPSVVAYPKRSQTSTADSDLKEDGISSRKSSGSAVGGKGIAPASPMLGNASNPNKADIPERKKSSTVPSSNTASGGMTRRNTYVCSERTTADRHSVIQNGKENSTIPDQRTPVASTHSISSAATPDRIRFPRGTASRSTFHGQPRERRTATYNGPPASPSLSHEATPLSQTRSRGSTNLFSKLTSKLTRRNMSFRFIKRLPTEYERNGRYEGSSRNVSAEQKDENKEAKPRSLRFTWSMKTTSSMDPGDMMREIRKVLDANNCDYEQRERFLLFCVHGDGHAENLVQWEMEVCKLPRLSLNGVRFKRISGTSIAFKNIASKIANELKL

Calcium/calmodulin-dependent protein kinase type II subunit delta (Homo sapiens), sequence (Q13557 whole entry): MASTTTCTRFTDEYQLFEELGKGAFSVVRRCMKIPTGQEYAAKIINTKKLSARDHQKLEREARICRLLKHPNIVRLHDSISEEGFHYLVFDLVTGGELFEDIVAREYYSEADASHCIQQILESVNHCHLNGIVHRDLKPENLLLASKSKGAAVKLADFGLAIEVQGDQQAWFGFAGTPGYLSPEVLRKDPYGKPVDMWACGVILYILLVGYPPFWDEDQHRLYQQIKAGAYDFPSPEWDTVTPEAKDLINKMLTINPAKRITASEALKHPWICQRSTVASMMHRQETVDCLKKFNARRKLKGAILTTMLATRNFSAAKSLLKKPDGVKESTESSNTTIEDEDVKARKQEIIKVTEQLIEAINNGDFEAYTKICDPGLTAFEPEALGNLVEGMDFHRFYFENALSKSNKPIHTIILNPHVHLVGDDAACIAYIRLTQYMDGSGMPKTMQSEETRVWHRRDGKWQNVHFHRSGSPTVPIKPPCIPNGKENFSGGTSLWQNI
Death-associated protein kinase 1 (Homo sapiens), sequence (P53355 whole entry, looked up): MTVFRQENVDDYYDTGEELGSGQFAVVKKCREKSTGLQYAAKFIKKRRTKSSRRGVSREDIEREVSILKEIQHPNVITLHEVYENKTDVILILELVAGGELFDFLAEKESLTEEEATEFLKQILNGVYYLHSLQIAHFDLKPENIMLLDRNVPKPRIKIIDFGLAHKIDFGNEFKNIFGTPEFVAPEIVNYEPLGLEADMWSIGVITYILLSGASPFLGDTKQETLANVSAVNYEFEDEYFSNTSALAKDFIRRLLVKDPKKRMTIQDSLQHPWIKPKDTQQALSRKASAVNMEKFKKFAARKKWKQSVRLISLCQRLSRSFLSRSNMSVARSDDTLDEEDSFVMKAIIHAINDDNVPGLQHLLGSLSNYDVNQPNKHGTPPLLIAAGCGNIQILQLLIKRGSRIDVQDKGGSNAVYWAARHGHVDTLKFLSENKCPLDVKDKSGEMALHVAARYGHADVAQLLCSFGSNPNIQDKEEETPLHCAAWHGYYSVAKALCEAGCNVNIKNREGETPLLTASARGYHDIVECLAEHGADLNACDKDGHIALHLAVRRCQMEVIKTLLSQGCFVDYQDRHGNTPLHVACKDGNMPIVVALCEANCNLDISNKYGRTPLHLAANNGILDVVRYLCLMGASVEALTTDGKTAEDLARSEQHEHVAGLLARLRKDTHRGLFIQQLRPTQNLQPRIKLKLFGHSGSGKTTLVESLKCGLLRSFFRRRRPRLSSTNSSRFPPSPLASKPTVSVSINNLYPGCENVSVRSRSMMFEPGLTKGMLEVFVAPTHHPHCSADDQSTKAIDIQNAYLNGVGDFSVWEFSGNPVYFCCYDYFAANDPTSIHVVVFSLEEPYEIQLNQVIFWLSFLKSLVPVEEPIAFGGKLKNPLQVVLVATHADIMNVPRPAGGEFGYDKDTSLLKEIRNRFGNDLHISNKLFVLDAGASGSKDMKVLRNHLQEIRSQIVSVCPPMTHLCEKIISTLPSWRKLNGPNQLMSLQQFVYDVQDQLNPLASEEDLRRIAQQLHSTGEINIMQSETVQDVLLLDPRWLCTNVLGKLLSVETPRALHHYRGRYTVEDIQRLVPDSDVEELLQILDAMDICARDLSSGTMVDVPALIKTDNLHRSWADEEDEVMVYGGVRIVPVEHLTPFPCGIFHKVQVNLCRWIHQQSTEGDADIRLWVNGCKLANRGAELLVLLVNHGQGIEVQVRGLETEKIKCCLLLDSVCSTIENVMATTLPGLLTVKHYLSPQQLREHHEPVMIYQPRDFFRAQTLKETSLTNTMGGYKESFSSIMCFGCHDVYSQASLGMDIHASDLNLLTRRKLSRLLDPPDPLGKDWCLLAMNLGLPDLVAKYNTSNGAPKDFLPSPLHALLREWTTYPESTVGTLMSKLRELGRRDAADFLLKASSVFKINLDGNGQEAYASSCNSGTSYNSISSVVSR
MAP kinase-activated protein kinase 3 (Homo sapiens), sequence (Q16644 whole entry, looked up): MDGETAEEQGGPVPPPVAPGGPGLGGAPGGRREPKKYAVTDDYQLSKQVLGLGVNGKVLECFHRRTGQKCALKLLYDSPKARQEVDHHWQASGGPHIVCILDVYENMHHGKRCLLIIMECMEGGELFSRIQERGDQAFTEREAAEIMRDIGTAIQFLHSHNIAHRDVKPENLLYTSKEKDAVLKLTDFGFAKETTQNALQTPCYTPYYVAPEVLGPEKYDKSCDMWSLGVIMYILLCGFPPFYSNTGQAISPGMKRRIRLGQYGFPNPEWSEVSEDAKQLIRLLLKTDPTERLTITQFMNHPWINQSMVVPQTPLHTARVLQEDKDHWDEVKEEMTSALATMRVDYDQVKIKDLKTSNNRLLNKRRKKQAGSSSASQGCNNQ
MAP kinase-activated protein kinase 2 (Homo sapiens), sequence (P49137 whole entry, looked up): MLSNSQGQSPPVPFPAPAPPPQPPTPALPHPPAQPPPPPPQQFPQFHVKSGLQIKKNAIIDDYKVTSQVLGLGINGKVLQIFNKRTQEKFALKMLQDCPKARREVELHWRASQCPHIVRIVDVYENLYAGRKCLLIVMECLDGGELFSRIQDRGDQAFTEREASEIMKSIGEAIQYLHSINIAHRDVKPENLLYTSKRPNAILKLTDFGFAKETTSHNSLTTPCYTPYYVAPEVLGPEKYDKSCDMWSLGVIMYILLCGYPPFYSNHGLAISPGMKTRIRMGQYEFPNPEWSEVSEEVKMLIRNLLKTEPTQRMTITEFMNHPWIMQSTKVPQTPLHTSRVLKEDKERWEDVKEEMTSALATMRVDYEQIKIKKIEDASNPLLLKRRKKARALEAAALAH
Serine/threonine-protein kinase MARK1 (Homo sapiens), sequence (Q9P0L2 whole entry, looked up): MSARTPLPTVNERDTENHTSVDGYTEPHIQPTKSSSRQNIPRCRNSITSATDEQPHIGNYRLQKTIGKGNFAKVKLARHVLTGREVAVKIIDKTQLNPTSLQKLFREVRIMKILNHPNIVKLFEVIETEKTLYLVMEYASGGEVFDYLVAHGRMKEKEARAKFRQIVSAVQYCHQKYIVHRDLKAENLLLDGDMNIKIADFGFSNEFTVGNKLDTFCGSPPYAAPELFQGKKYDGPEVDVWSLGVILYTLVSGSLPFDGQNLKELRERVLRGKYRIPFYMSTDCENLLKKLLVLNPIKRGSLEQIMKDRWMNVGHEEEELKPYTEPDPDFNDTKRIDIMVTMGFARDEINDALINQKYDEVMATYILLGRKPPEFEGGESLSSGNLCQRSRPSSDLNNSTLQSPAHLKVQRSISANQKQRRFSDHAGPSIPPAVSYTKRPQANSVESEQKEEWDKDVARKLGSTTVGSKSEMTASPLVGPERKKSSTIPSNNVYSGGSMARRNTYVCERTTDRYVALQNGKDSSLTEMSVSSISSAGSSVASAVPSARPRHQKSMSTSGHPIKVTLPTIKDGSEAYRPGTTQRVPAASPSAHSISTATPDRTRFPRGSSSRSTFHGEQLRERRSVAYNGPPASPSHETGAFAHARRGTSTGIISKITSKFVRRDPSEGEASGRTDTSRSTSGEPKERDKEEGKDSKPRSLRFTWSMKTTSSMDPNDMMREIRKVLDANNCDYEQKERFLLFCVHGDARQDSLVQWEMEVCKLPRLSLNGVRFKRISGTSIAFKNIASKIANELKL
Serine/threonine-protein kinase Chk2 (Homo sapiens), sequence (O96017 whole entry): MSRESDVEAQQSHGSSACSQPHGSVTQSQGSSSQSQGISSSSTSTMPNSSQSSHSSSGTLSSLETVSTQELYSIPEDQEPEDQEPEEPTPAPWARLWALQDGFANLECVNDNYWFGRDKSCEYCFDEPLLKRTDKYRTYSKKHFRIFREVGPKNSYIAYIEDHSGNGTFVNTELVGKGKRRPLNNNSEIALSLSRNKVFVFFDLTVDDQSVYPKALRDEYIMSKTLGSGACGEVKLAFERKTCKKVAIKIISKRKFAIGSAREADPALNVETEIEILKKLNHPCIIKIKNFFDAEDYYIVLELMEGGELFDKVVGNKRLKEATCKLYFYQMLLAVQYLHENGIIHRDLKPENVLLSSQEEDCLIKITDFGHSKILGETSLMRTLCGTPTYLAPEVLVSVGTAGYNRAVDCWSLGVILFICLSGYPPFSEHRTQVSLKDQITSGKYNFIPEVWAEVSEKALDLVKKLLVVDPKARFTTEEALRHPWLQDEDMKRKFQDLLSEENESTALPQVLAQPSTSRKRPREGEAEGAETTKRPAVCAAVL

| SMILES | inhibition [1] [%] | inhibition [2] [%] | inhibition [3] [%] | inhibition [4] [%] | inhibition [5] [%] | inhibition [6] [%] | inhibition [7] [%] | inhibition [8] [%] | inhibition [9] [%] | inhibition [10] [%] | inhibition [11] [%] | inhibition [12] [%] | inhibition [13] [%] | inhibition [14] [%] | inhibition [15] [%] | inhibition [16] [%] | inhibition [17] [%] | inhibition [18] [%] | inhibition [19] [%] | inhibition [20] [%] |
| --- | --- | --- | --- | --- | --- | --- | --- | --- | --- | --- | --- | --- | --- | --- | --- | --- | --- | --- | --- | --- |
| Cc1ccc(NC(=O)CC2CC2)cc1-c1ccc(C(=O)NCC2CC2)cc1 | 2.95 | 2.84 | 3.34 | -0.3 | -0.84 | 7.49 | 10.9 | 6.96 | 7.62 | 11.5 | 12.4 | 1.13 | 0.51 | 4.17 | 4.27 | 18.4 | 33.5 | 2.05 | 2.04 | 2.42 |
| c1ccc(Cc2nc3ccc(Nc4ncnc5ccccc45)cc3[nH]2)cc1 | 2 | 1.68 | 2.41 | -2.03 | -1.81 | 2.86 | 9.39 | 1.71 | 5.02 | 3.43 | 5.17 | -0.21 | 1.02 | 1.39 | 1.85 | 3.82 | 4.05 | 1.85 | 6.13 | 1.67 |
| COc1cc2ncnc(Nc3ccc(C)c(O)c3)c2cc1OC | 2.74 | 2.6 | 3.68 | -1.73 | -3.77 | 4.63 | 4 | 5.03 | 25.5 | 6.4 | 6.25 | 2.8 | 0.34 | 3.52 | 3.42 | 5.93 | 7.13 | 4.14 | 7.86 | 4.06 |
| Nc1nccc(C#Cc2cncnc2Nc2ccc(OCc3cccc(F)c3)c(Cl)c2)n1 | 5.08 | 8.4 | 8.79 | -0.4 | 0.61 | 1.22 | 7.61 | 2.66 | 5.77 | 3.9 | 5.3 | 1.36 | 0.82 | 1.66 | 1.43 | 2.38 | 4.95 | 5.72 | 10.4 | 4.09 |
| O=C(Nc1ccc(Oc2ccc3[nH]c(NC(=O)c4ccco4)nc3c2)cc1)Nc1cc(C(F)(F)F)ccc1F | 2.09 | 1.58 | 4.15 | 2.98 | 4.62 | -0.34 | -0.68 | 0.12 | 4.39 | -1.4 | -1.29 | -4.07 | -5.38 | -0.82 | -1.43 | 2.85 | 16.3 | -1.16 | 0.35 | -0.52 |
| NS(=O)(=O)c1ccc(Nc2cc(-c3cccc(O)c3)n[nH]2)cc1 | 5.49 | 5.13 | 6.02 | 0.32 | -1.03 | 5.99 | 8.68 | 3.04 | 6.54 | 7.24 | 8.63 | 0.84 | 0.2 | 1.88 | 2.79 | 4.03 | 4.03 | 5.12 | 11.5 | 5.96 |
| CS(=O)(=O)Nc1cccc(-c2ccc3c(NC(=O)C4CC4)n[nH]c3c2)c1 | 2.85 | 3.31 | 3 | 1.21 | 0.65 | 1.78 | 1.91 | 0.51 | 0.84 | 1.43 | 3.29 | 2.43 | 1.35 | 0.07 | 0.38 | -0.07 | 0.93 | 0.98 | 3.49 | 1.49 |
| CN(C)C(=O)O[C@@H]1CN[C@@H](C#Cc2cc3ncnc(Nc4ccc(OCc5cccc(F)c5)c(Cl)c4)c3s2)C1 | 1.65 | 1.47 | 2.72 | 0.93 | 0.99 | -0.23 | 0.16 | 0.47 | 1.66 | 0.93 | 1.85 | 1.22 | 0.53 | -2.43 | -0.13 | 2.61 | 3.12 | 0.76 | 0.76 | 2.16 |
| COc1ccc2ncnc(Nc3ccc(OCc4ccccc4)cc3)c2c1 | 2.13 | 0.77 | 1.93 | 0.01 | 0.04 | 0.93 | 3.17 | 1.65 | 14.2 | 3.34 | 3.26 | -5.53 | -8.44 | 1.42 | -2.28 | 2.72 | 4.71 | 1.85 | 3.7 | 1.64 |
| COc1cc(Nc2nccc(-c3cnn4ncccc34)n2)cc(OC)c1 | 15.2 | 6.12 | 36.4 | 1.42 | -0.26 | -0.97 | 7.68 | 1.81 | 14.1 | 1.9 | 1.26 | 4.84 | -3.23 | 0.26 | 0.15 | 0.44 | 0.56 | 4.67 | 32.3 | 6.88 |
| Nc1nccc(-c2c(-c3ccc(F)cc3)nn3cc(C(F)(F)F)ccc23)n1 | -1.99 | 0.49 | -0.48 | -0.17 | -1 | -1.52 | -2.44 | 0.02 | -0.27 | 2.24 | 1.3 | -1.79 | -1.22 | -0.92 | -1.14 | 5.47 | 19.9 | -0.24 | -0.05 | -0.09 |
| CCS(=O)(=O)c1ccc(OC)c(Nc2ncc(-c3cccc(OC)c3)o2)c1 | 6.74 | 1.91 | 9.35 | -0.13 | 1.2 | 1.44 | 3.19 | 1.56 | 2.17 | 2.65 | 4.19 | 0.56 | -0.14 | 0.86 | 0.67 | 1.43 | 3.53 | 1.2 | 2.37 | 3.96 |
| Cc1ccc2c(c1)/C(=N/Nc1ccc(S(N)(=O)=O)cc1)C(=O)N2 | 2.25 | 1.2 | 3.28 | 1.05 | 2.05 | 0.25 | 3.5 | 0.04 | 0.67 | 0.46 | 1.29 | 6.62 | -0.15 | -0.81 | -0.37 | 2.9 | 1.35 | 0.5 | 3.86 | -0.22 |
